About 4,100 (7.2%) of roughly 57,000 sequences were called active. Cut-off read from the data, not from the text of the source: active = GI50 up to about 1.1 µM and inactive = higher. The list is a sample of the results. Results with a measured potency or affinity are listed apart.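 Results reflect a 48-hour exposure of cells in 96-well plates to compound at five concentrations. GI50 marks 50% less growth.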

The subject of the assay is COLO 205. The assay is described as follows: NCI tumour cell line growth inhibition, 48 h.
For the substance “[Bis(aminomethyl)pentamethylenesilane]dichloropaltinum(II), CHEMBL2146202”, the GI50 amounted to 2.07 µM. The same measure for “[Bis(aminomethyl)tetramethylenesilane]tetrachloropaltinum(IV), CHEMBL2146189”: 8.51 µM. The value for “[Bis(aminomethyl)dimethylsilane]dichloroplatinum (II), CHEMBL2146201” was 24.3 µM; that for “cis-Bis[[(trimethylsilyl)methyl]amino]tetrachloroplatinum(IV), CHEMBL2146191” was 2.07 µM.

Regarding “[Bis(aminomethyl)tetramethylenesilane]dichloropaltinum(II), CHEMBL2146205”, the GI50 turned out to be 20.1 µM. The value for “[Bis(aminomethyl)pentamethylenesilane]tetrachloropaltinum(IV), CHEMBL2146204” was 1.53 µM. “[Bis(aminomethyl)ethylmethylsilane]tetrachloroplatinum(IV), CHEMBL2146192” displayed a GI50 of 5.15 µM. The value for “mu-(1,7-nanodiamine-N,N')bis-(cis-aminedichloroplatimum (II)), CHEMBL2146215” was 6 µM. The same measure for “[Bis(aminomethyl)dimethylsilane]tetrachloroplatinum(IV), CHEMBL2146190”: 11.6 µM; for “[Bis(aminomethyl)diethylsilane]tetrachloroplatinum(IV), CHEMBL2146203”: 11.9 µM; for CISPLATIN, CHEMBL11359: 13.4 µM.

Source of the values: ChEMBL document CHEMBL1201862, “PubChem BioAssay data set” (2004).
